# Screens (PubChem)
# Shown are actives, neighbours in structure and some others; about 9.4% of the full set was active somewhere.
# FLuc counter = firefly luciferase modulation, counter-screen for miR-21 project; 360,000 tested, 6.9% active; Potency, µM (doses to about 57.5 µM), for inactives: at the top dose activity change, negative = inhibition, hits mostly inhibitors; P08659; purified FLuc, Km substrates, luminescence inhibition;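 further: plate controls were vehicle for no effect and reference inhibitor for full effect; nearly all actives have a fitted effect of over 55% in size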
# Target sequence (P08659 whole entry, looked up): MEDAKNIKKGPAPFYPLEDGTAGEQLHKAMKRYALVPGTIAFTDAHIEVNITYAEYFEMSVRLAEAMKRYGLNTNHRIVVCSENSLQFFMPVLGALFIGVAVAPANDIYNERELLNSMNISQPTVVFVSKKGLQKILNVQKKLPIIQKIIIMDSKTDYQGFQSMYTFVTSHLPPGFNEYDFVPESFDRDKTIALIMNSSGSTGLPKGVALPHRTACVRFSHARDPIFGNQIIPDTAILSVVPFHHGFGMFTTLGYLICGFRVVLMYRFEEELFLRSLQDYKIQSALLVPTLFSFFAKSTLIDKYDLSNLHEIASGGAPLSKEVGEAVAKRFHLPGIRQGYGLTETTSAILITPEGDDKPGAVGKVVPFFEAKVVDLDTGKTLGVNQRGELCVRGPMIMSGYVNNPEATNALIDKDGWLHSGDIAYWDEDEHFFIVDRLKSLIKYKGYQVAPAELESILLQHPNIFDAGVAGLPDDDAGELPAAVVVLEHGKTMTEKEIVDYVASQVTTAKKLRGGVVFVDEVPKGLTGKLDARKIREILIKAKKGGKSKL
#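 Purified P. pyralis luciferase, 10 nM final, with Km-level 10 uM D-luciferin and 10 uM ATP in 50 mM Tris acetate pH 7.5, 10 mM Mg acetate, 0.01% Tween-20, 0.05% BSA; 6-point qHTS titration about 60 µM downward; luminescence read.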
# SMN2 splice enh = SMN2 splice variant enhancement | HEK293 SMN2-luciferase splicing reporter, luminescence, 30-36 h | Potency, µM (series often up to 46.1 µM), for inactives: at the top dose activity change, positive = activation, most hits filed as activators | 210,000 tested, 2.8% active; further: % of control where 0% means no effect; nearly all actives have a fitted effect of over 55% in size
#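 qHTS luciferase splicing reporter: luminescence rises when SMN2 exon 7 is included in transfected HEK293 cells. Compound exposure lasted 30-36 h at 37C, with 4.5 mM final sodium butyrate as control, followed by a ONE-Glo read.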
# ELG1 DNA repair = blocks ELG1-dependent DNA repair in HEK293T cells | HEK293T ELG1-luciferase reporter, luminescence, 16 h; DNA damage induced by 5-fluorouridine | Potency, µM (highest dose often 46.1 µM), inactives show top-dose activity change, negative = inhibition, hits mostly inhibitors | 330,000 tested, 2.3% active; further: on the % scale 0 is the no-effect control and ±100 the full control effect; nearly all actives have a fitted effect of over 55% in size
#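 DMSO vehicle served as the neutral condition. Each well held 2,000 cells given 5-fluorouridine plus compound; after 16 hr at 37 °C/5% CO2, ONE-Glo was added and luciferase measured 30 min later.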
# ELG1 genotox = genotoxicity induction in ELG1-luciferase HEK293T cells. Potency, µM (highest dose often 46 µM), for inactives: at the top dose activity change, positive = activation, hits mostly activators. HEK293T ELG1-luciferase reporter, luminescence, 16 h. AID 504466. 330,000 tested, 1.3% active; further: % of control where 0% means no effect; nearly all actives have a fitted effect of over 60% in size
#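 DMSO vehicle served as control against compound-treated ELG1-luciferase HEK293T cells; exposure lasted 16 hr at 37 °C and 5% CO2, followed by ONE-Glo luminescence detection after 30 min.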
# Rab9 promoter act = Rab9 promoter activation; Huh7 Rab9 promoter-luciferase reporter, luminescence, 24 h; Potency, µM (titrated, usually from 9.22 µM), for inactives: at the top dose activation, negative = inhibition, actives largely listed as activators; 320,000 tested, 2.8% active; AID 485297; further: % of control where 0% means no effect; nearly all actives have a fitted effect of over 60% in size
#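 Stable Rab9-luc Huh7, 1500 cells/well, 2 h settle; cmpd in DMSO, 24 h, 37 °C/5% CO2; luciferase reagent 10 min RT; luminescence.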
# NPC1 promoter act = activators of NPC1 promoter; Huh7 NPC1 promoter luciferase reporter, 24 h; Potency, µM (doses to about 9.22 µM), inactives show at the top dose activation, usual class: activators; 320,000 tested, 2.4% active; further: % of control where 0% means no effect; nearly all actives have a fitted effect of over 60% in size
#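 Luminescence read-out of NPC1 promoter-driven luciferase in stably transfected Huh7 cells; compounds delivered in DMSO and left 24 h at 37C, 5% CO2, qHTS titration format.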
# The depositor's hits bear a star; ? = inconclusive; . = not tested or not shown; [ ] = remark or other dose. The call rests on the fitted dose curve; in most records, active means well fitted curve in the direction sought with a large enough effect; inconclusive means small, poorly fitted or top-dose-only effect, or another doubt; inactive means no such curve, though single readings can be large; an effect the other way counts as inactive or inconclusive. Potency means the concentration at half of the fitted maximal effect.
SMILES,FLuc counter,SMN2 splice enh,ELG1 DNA repair,ELG1 genotox,Rab9 promoter act,NPC1 promoter act
COc1ccccc1OCC(=O)Nc1ccc(-c2nnc(-c3ccco3)o2)cc1,1%,5.6µM*,?,4%,21%,10%
O=C(Nc1ccccn1)c1ccco1,?,?,?,9%,?,?
CCOC(=O)c1ccc(NC(=O)c2ccco2)cc1,11µM*,.,?,?,2.2µM*,3.5µM*
Fc1ccccc1SCc1nnc(-c2ccccc2Br)o1,0.95µM*,2.8µM*,?,2.9µM*,0.35µM*,0.71µM*
CN(CCCNC(=O)c1cccc(N2CCCC2=O)c1)c1ccccc1,-6%,3.2µM*,0%,-1%,0%,1%
O=C(N/N=C/c1ccc2c(c1)OCO2)c1ccc(NS(=O)(=O)c2cccs2)cc1,9.5µM*,13%,29%,4%,18%,9%
CCc1ccc(CN(C)C(=O)c2cc(COc3cccc(C(F)(F)F)c3)on2)nc1,-8%,.,0%,-5%,19%,6%
O=C(Nc1ccc(N2CCCC(O)C2)cc1)c1snc2c(=O)[nH]cnc12 (centres undefined),2.1µM*,?,0%,?,18%,17%
Cc1ccccc1N(C)C(=O)c1noc2c1COc1ccccc1-2,-7%,.,.,.,.,.
CCOc1ccc(-c2c(=O)n(OCc3nc4ccccc4[nH]3)c3ccccc3[n+]2[O-])cc1,17µM*,.,?,-2%,20%,-3%
CC(=O)N/C(=C\c1ccccc1)C(=O)OCc1ccccc1,-1%,.,16%,3%,12%,4%
CCOc1ccc(C(=O)Nc2ccc(C(F)(F)F)n(C)c2=O)cc1,-5%,-20%,?,0%,-7%,-2%
COc1ccc(Cl)cc1NC(=O)NCc1cccnc1,15µM*,.,10%,0%,1%,-7%
COC(=O)c1ccc(/C(O)=C(\C#N)c2nc3ccccc3s2)cc1,7.6µM*,.,?,3%,3.2µM*,2.8µM*
O=C(Nc1ccc(OC(F)(F)F)cc1)C1CCN(S(=O)(=O)c2ccc3[nH]c(=O)ccc3c2)CC1,1%,.,.,.,.,.
CCc1ccc(NC(=O)C2C3C=CC(C4CC34)C2C(=O)O)cc1 (centres undefined),2.1µM*,?,?,8%,24%,21%
COc1ccc([C@@H]2CNC(=O)C2)cc1OC1CCCC1,.,1%[20.6 µM],.,.,.,.
CCOC(=O)c1c(CN2CCOCC2)n(-c2ccccc2)c2cc(Br)c(O)cc12,1%,-7%,23µM*,-9%,1%,-4%
CCOC(=O)/C(C)=N/NC(C)=O,.,0%,.,.,.,.
CCOC(=O)c1ccc2c(c1)N(Cc1ccc(F)cc1Cl)C(=O)c1ccccc1S2,5%,.,.,.,.,.
CCOc1ccc(OCc2cccc(C(=O)Nc3ccc(CN4CCCCC4)cc3)c2)cc1,6µM*,1.8µM*,?,1.3µM*,0.45µM*,0.35µM*
Cc1ccc(C(=O)Nc2ccccc2C(=O)N2CC3(C)CC2CC(C)(C)C3)cc1 (centres undefined),2%,3%,23µM*,-12%,1%,1%
O=C(Cc1ccc(-c2ccccc2)cc1)Nc1ccccc1,-1%,.,-2%,?,16%,3%
Cc1cc(C2(c3cc(C)c(O)c(C(=O)O)c3)OS(=O)(=O)c3ccccc32)cc(C(=O)O)c1O,.,-2%[9.22 µM],.,.,.,.
Cc1cc(C)nc(Nc2n[nH]c(COc3ccc(Cl)cc3)n2)n1,0%,-14%,10%,5%,3%,-2%
SMILES,FLuc counter,SMN2 splice enh,ELG1 DNA repair,ELG1 genotox,Rab9 promoter act,NPC1 promoter act
COC(=O)c1ccc(NC(=O)CC2Nc3cc(C)c(C)cc3NC2=O)cc1 (centres undefined),-18%,-1%,.,.,.,.
O=C(COc1ccccc1)Nc1ccccc1Cl,15µM*,-11%,?,?,?,?
O=C(/C=C/c1ccccc1F)c1cccc([N+](=O)[O-])c1,12µM*,-3%,?,?,-4%,-2%
CCOC(=O)c1sc(NC(=O)/C=C/c2c(F)cccc2Cl)nc1C,0%,1%,16%,0%,25%,20%
O=C(O)c1ccc2oc(SCC(=O)N3CCCCC3)nc2c1,17µM*,13µM*,?,?,2.5µM*,3.5µM*
Cc1nn(-c2ccccc2)c(Cl)c1/C=C1\SC(=S)NC1=O,-19%,-3%,?,-12%,0%,-5%
COc1ccc(-c2[nH]c(-c3cccc(OC)c3)nc2SCC(=O)Nc2ccc3c(c2)OCO3)cc1,-9%,1%,.,.,.,.
Cc1ccc(-n2nnnc2CNC(=O)c2ccc(F)cc2)cc1C,-2%,.,.,.,.,.
Cc1nc2nc(COc3ccccc3)[nH]n2c(=O)c1Cl,19µM*,16%,1%,2%,7%,7%
CCOC(=O)SC1=N/C(=C\c2ccc(N(C)C)cc2)C(=O)S1,9.5µM*,1%,?,1%,-2%,-1%
COc1ccc(N/C=C/C(=O)c2ccc(OC)c(OC)c2)cc1,2.4µM*,.,?,13%,-2%,8%
CC(C)(C)c1ccc(Oc2ccc(NC(=O)c3ccccc3C(=O)O)cn2)cc1,19µM*,.,1%,-6%,-1%,-1%
CC(=O)C(=Cc1ccc(C(=O)O)cc1)C(C)=O,7%,3%,6%,15%,4%,-1%
Cc1ccc(NC(=O)c2ccc(-n3c(C)nnc3C)cc2)cc1F,-6%,.,.,.,.,.
COc1cc(CN(CC2CCCO2)C(=O)c2ccc(F)cc2)cc(OC)c1OC (centres undefined),-3%,3%,.,.,.,.
Cc1ccc(N2CC(c3nnc(NC(=O)c4ccco4)s3)CC2=O)cc1Cl (centres undefined),-20%,.,.,.,.,.
Cc1ccc(NC(=O)C2CCN(S(=O)(=O)c3c(C)noc3/C=C/c3ccco3)CC2)nc1,1%,-6%[1.84 µM],15µM*,0%,-31%,-21%
Cc1ccc(S(=O)(=O)c2cnc(SC(C)C(=O)Nc3ccccc3)[nH]c2=O)cc1 (centres undefined),?,1%,.,.,.,.
O=C(Nc1nnc(C2CC2)s1)C1COc2ccccc2O1 (centres undefined),11µM*,5.6µM*,?,4.1µM*,0.89µM*,2.8µM*
O=C(c1ccccc1)c1ccc(OCC(O)CN2CCN(S(=O)(=O)N3CCCCC3)CC2)cc1 (centres undefined),-2%,-49%,18µM*,-15%,-7%,-7%
O=C(Nc1ccc(F)cc1F)c1ccc(-n2cnc3cccnc32)cc1,-2%,.,.,.,.,.
C#C[C@]1(O)CCC2C3CCC4=Cc5oncc5C[C@@]4(C)C3CC[C@@]21C (some centres undefined),.,-12%,.,.,.,.
COc1ccc(NC(=O)c2cccs2)cc1O,15µM*,?,?,?,?,?
